Records with an inconclusive call do not appear. Activity calls are given as the source filed them. How the source made its calls: active means hit-call score of the fitted dose curve at least 0.9, where 1 is the maximum; inconclusive means response in the unintended direction; inactive means score below 0.9.

The experiment can be described thus: ATG_XTT_Cytotoxicity: Cytotoxicity Assessment in the Attagene TRANS-FACTORIAL HepG2 Assay (AID 2283584).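 On AC50: cells exposed to compound for 24 h before reading; active means loss of viability signal versus DMSO baseline.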 A digest of the protocol: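 HepG2 human liver cells, transiently transfected with multiple GAL4-UAS reporter units, were dosed and read at 24 h by XTT as cell number. Loss of signal was fitted relative to DMSO negative control baseline.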
Turning to `COc1cc2ncnc(Nc3cccc(Cl)c3)c2cc1OC`, the outcome was inactive.

For the molecule `N#Cc1nc(Cl)c(Cl)c(Cl)c1Cl`, the AC50 was 56.8 µM (active).

In the case of `Clc1sc(Cl)c(Cl)c1Cl`, the call was inactive.

Consider `Clc1ccc2c(c1)C(N1CCNCC1)=Nc1ccccc1O2`, for which the AC50 was 41.8 µM (active).

Take `CCCCCCC#CC(=O)OC`: the outcome was inactive.

Take `C=CCOc1nc(OCC=C)nc(OCC=C)n1`: the molecule was classed as inactive.

Consider `CCCCC[Si](OCC)(OCC)OCC`, for which the outcome was inactive.

For `COc1cc(C(C)(C)C)c(O)c(C(C)(C)C)c1`, the molecule was classed as inactive.

For `Cc1ccc2sc3cccc(C)c3c2c1`, the call was inactive.

On to `O=c1oc(=O)c2cc3c(=O)oc(=O)c3cc12`, for which the outcome was inactive.

As for `CCCCCCCCCCCCOCCO`, the call was inactive.

With `CC(CCO)CCCC(C)(C)O` (stereo not drawn), the result was inactive.

As to `CN1Cc2c(N)cccc2C(c2ccccc2)C1` (stereo not drawn), the result was inactive.

On to `CC1CCC(C(C)(C)O)CC1` (stereo not drawn), for which the call was inactive.

As for `CCCC[n+]1ccccc1`, the outcome was inactive.

In the case of `CCCC(C)C=O` (stereo not drawn), the result was inactive.

`Cc1c(Cl)c(=O)oc2cc(O)ccc12`: the call was inactive.

With `C=C(C)C(=O)OCc1ccccc1`, the call was inactive.

`OCc1cccnc1`: the result was inactive.

Take `CC1COc2ccccc2N1C(=O)C(Cl)Cl` (stereo not drawn): the molecule was classed as inactive.

Turning to `CCC/C=C/C=O`, the molecule was classed as inactive.

For the molecule `CCCC(=O)OCCC(C)CCC=C(C)C` (stereo not drawn), the molecule was called inactive.

For `Nc1cc(N)cc(C(=O)O)c1`, the molecule was classed as inactive.

In the case of `CC(c1cc2ccccc2s1)N(O)C(N)=O` (stereo not drawn), the result was inactive.

With `O=C1NC(=O)c2ccccc21`, the molecule was classed as inactive.

As for `Nc1ccc(F)c([N+](=O)[O-])c1`, the molecule was classed as inactive.

As for `O=[N+]([O-])c1ccc(C=Cc2ccc([N+](=O)[O-])cc2S(=O)(=O)O)c(S(=O)(=O)O)c1`, the molecule was called inactive.

On to `CCc1c(C)cc(N)c(CC)c1N`, for which the molecule was called inactive.

With `CN(C)c1ccc(O)c2c1C[C@H]1C[C@H]3[C@H](N(C)C)C(=O)C(C(N)=O)=C(O)[C@@]3(O)C(=O)C1=C2O`, the outcome was inactive.

On to `Cc1cccc(C)c1C`, for which the result was inactive.

Turning to `COc1ccnc(CS(=O)c2nc3cc(OC(F)F)ccc3[nH]2)c1OC` (stereo not drawn), the molecule was classed as inactive.

For `O=CCCc1ccccc1`, the result was inactive.

For `Clc1cccc(Cl)n1`, the call was inactive.

For `O=C[C@H](O)[C@H](O)[C@H](O)CO`, the molecule was classed as inactive.

Regarding `CSc1nnc(C(C)(C)C)c(=O)[nH]1`, the outcome was inactive.

For the molecule `COC(=O)C1=C(C)NC(C)=C(C(=O)OCCN(C)Cc2ccccc2)C1c1cccc([N+](=O)[O-])c1` (stereo not drawn), the molecule was called inactive.

Take `O=C(COc1ccc(Cl)cc1)N1CCN(Cc2ccc3c(c2)OCO3)CC1`: the molecule was classed as inactive.

`OCCOc1cccc(OCCO)c1`: the molecule was called inactive.
